# Test results taken from paper PMC7862700, “An all-to-all approach to the identification of sequence-specific readers for epigenetic DNA modifications on cytosine”.
# Columns and labels:
# Assay in all cases: DAPPL (digital affinity profiling via proximity ligation, sequencing); 10 mM Tris-HCl pH 7.5, 50 mM NaCl, 1 mM DTT, 4% glycerol, room temperature, 30 min; GST-TFs on glutathione beads, 16-mer random dsDNA library, 0.1% formaldehyde crosslink after washing; high values mean tight binding
# [1] = target: T1, FLI1 (Homo sapiens, UniProt Q01543 1-452); details: protein: recombinant; tags: N-terminal GST; dsDNA, one strand shown
# T1 sequence: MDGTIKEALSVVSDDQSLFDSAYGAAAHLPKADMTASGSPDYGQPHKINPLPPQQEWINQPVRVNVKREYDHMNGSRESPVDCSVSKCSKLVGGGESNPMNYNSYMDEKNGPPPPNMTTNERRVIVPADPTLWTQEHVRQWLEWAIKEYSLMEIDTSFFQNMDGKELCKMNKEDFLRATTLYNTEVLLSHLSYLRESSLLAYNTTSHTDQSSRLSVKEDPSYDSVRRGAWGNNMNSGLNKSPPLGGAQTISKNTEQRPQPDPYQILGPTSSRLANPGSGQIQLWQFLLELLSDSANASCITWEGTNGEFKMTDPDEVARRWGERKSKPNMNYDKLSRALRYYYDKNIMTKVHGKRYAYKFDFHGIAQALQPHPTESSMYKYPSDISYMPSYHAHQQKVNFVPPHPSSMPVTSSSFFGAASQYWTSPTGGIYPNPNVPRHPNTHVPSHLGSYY
# Procedure, shortened: (§1)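 A tag-only sample was pooled with DNA-barcoded human transcription factors that had been expressed in yeast as GST fusions and captured on glutathione beads. The pools were incubated for 30 min at room temperature with 200 nmole of a random double-stranded 16-mer DNA library in Tris/NaCl/DTT/glycerol buffer, then washed, crosslinked with 0.1% formaldehyde, proximity-ligated (BsaI/T4 ligase, 1 h, 37 °C), PCR-amplified and sequenced on an Illumina NextSeq500. Binding signal is each hexamer's read frequency for a factor divided by its frequency for the tag-only sample.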
# [2] = target: T2, ELK1 (Homo sapiens, UniProt P19419 1-428); details: protein: recombinant; tags: N-terminal GST; dsDNA, one strand shown
# T2 sequence: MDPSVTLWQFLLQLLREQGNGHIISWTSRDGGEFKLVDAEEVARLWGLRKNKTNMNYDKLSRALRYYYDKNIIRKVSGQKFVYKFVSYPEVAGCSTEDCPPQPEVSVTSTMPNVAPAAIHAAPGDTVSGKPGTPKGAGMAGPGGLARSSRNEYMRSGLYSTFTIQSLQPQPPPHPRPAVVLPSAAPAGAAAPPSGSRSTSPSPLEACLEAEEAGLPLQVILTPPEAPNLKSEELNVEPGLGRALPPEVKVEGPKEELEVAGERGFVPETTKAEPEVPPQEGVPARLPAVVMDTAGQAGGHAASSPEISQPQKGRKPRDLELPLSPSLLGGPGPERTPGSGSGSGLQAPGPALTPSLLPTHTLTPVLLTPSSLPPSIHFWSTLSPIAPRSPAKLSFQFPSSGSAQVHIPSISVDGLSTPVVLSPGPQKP
# Procedure, shortened: as §1
# [3] = target: T3, GABPA (Homo sapiens, UniProt Q06546 1-454); details: protein: recombinant; tags: N-terminal GST; dsDNA, one strand shown
# T3 sequence: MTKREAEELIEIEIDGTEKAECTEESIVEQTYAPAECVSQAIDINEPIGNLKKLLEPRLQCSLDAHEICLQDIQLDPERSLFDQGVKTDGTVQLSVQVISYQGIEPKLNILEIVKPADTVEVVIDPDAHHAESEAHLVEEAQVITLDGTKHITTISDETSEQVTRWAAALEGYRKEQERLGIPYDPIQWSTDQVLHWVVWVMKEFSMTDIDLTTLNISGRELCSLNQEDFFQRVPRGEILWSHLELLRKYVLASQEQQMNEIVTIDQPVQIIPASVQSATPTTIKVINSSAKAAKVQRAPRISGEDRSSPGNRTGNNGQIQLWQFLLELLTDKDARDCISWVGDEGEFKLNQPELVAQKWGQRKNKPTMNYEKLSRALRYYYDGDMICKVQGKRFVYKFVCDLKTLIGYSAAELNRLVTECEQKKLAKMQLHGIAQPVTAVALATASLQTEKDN
# Procedure, shortened: as §1
# [4] = target: T4, ERG (Homo sapiens, UniProt P11308 1-479); details: protein: recombinant; tags: N-terminal GST; dsDNA, one strand shown
# T4 sequence: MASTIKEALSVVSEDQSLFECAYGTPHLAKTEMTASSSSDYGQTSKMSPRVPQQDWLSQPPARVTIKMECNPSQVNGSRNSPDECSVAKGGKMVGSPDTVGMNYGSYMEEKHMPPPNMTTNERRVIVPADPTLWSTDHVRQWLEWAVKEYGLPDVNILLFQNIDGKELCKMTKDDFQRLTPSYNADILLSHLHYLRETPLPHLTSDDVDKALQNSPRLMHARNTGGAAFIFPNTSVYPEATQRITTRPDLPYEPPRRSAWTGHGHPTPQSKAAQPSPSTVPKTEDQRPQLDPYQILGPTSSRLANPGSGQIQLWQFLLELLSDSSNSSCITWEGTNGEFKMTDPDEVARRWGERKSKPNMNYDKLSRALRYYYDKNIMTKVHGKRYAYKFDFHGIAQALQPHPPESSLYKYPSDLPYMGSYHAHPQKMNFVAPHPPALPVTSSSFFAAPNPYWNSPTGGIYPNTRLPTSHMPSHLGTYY
# Procedure, shortened: as §1
# [5] = target: ELF1 (Homo sapiens, UniProt P32519 1-619); details: protein: recombinant; tags: N-terminal GST; dsDNA, one strand shown
# Procedure, shortened: as §1
# [6] = target: SPI1 (Homo sapiens, UniProt P17947 1-270); details: protein: recombinant; tags: N-terminal GST; dsDNA, one strand shown
# Procedure, shortened: as §1
# [7] = target: SPIB (Homo sapiens, UniProt Q01892 1-262); details: protein: recombinant; tags: N-terminal GST; dsDNA, one strand shown
# Procedure, shortened: as §1
# [8] = target: T5, ELK3 (Homo sapiens, UniProt P41970 1-407); details: protein: recombinant; tags: N-terminal GST; dsDNA, one strand shown
# T5 sequence: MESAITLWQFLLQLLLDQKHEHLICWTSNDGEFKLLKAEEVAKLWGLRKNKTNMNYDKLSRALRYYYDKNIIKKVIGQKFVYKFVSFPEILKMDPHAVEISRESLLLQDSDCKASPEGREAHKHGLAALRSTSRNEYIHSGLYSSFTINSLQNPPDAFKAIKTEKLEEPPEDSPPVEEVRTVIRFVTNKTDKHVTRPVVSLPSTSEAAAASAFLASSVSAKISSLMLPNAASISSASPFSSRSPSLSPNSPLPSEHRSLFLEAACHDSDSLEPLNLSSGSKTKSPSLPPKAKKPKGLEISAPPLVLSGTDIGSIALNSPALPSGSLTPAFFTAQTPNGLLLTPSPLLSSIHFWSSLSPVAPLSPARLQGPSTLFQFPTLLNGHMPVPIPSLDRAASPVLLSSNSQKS
# Procedure, shortened: as §1
# [9] = target: ETV5 (Homo sapiens, UniProt P41161 1-510); details: protein: recombinant; tags: N-terminal GST; dsDNA, one strand shown
# Procedure, shortened: as §1
# [10] = target: HSF1 (Homo sapiens, UniProt Q00613 1-529); details: protein: recombinant; tags: N-terminal GST; chain copies: 3; dsDNA, one strand shown
# Procedure, shortened: as §1
# [11] = target: T6, SPIC (Homo sapiens, UniProt Q8N5J4 1-248); details: protein: recombinant; tags: N-terminal GST; dsDNA, one strand shown
# T6 sequence: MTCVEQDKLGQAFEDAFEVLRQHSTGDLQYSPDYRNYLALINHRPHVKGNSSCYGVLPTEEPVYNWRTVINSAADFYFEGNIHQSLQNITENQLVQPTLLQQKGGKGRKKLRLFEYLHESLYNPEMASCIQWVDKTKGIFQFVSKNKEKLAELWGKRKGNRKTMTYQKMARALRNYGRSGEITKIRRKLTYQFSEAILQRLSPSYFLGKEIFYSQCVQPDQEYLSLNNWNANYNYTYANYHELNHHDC
# Procedure, shortened: as §1
# [12] = target: ELF4 (Homo sapiens, UniProt Q99607 1-663); details: protein: recombinant; tags: N-terminal GST; dsDNA, one strand shown
# Procedure, shortened: as §1
# [13] = target: T7, ELK4 (Homo sapiens, UniProt P28324-2 1-405); details: protein: recombinant; tags: N-terminal GST; dsDNA, one strand shown
# T7 sequence: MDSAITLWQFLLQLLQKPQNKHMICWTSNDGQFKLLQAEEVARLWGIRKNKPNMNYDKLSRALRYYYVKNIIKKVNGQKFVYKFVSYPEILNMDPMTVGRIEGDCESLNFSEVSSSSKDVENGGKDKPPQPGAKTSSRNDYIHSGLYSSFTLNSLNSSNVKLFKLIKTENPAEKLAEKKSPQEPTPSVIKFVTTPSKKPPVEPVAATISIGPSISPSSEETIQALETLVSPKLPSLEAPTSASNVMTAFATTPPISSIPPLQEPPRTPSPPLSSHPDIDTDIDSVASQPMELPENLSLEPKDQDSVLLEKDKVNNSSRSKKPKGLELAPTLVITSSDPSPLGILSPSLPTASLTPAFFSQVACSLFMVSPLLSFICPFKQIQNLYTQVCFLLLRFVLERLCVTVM
# Procedure, shortened: as §1
# [14] = target: T8, ETV2 (Homo sapiens, UniProt O00321 1-342); details: protein: recombinant; tags: N-terminal GST; dsDNA, one strand shown
# T8 sequence: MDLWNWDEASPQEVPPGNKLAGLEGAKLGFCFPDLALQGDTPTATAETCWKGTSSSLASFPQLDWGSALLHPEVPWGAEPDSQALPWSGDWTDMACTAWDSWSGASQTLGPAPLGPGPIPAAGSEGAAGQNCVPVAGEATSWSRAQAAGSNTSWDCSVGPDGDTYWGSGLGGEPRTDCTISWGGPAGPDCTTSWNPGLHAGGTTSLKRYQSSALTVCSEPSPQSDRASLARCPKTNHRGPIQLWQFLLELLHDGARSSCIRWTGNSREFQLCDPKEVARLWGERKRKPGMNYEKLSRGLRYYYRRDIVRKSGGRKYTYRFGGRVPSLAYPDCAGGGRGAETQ
# Procedure, shortened: as §1
# [15] = target: T9, ELF3 (Homo sapiens, UniProt P78545 1-371); details: protein: recombinant; tags: N-terminal GST; dsDNA, one strand shown
# T9 sequence: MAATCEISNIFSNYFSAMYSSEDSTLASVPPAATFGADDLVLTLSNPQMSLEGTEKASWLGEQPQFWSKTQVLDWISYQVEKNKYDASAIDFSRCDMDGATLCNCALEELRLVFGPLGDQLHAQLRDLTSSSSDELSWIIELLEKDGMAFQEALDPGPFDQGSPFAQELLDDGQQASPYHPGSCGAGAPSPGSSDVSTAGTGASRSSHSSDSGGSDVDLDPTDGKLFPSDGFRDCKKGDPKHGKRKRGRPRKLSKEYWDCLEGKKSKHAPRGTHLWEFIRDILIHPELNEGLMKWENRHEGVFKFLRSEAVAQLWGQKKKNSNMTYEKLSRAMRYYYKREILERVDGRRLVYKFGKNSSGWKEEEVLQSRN
# Procedure, shortened: as §1
# [16] = target: CRX (Homo sapiens, UniProt O43186 1-299); details: protein: recombinant; tags: N-terminal GST; dsDNA, one strand shown
# Procedure, shortened: as §1
# [17] = target: ETV1 (Homo sapiens, UniProt P50549 1-477); details: protein: recombinant; tags: N-terminal GST; dsDNA, one strand shown
# Procedure, shortened: as §1
# SPIB, sequence (Q01892 whole entry): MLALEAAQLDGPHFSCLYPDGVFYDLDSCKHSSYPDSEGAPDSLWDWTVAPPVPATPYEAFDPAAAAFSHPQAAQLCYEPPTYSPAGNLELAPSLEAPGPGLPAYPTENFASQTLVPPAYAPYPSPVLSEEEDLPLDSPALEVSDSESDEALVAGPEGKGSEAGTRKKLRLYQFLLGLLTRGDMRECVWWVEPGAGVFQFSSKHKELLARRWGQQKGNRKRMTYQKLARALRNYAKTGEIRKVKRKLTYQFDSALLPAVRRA
# ETV1, sequence (P50549 whole entry): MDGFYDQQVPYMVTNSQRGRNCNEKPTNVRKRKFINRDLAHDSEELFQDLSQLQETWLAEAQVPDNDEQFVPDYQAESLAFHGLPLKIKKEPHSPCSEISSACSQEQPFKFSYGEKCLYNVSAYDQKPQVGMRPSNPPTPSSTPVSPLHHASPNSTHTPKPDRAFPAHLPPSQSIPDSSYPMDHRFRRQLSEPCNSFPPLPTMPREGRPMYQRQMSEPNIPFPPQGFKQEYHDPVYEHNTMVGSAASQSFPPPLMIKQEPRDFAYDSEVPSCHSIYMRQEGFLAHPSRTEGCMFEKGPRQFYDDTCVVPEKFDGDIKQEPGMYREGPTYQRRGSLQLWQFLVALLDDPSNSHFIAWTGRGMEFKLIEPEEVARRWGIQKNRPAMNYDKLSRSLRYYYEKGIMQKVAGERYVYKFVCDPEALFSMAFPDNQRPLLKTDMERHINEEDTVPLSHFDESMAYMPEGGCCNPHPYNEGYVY
# HSF1, sequence (Q00613 whole entry): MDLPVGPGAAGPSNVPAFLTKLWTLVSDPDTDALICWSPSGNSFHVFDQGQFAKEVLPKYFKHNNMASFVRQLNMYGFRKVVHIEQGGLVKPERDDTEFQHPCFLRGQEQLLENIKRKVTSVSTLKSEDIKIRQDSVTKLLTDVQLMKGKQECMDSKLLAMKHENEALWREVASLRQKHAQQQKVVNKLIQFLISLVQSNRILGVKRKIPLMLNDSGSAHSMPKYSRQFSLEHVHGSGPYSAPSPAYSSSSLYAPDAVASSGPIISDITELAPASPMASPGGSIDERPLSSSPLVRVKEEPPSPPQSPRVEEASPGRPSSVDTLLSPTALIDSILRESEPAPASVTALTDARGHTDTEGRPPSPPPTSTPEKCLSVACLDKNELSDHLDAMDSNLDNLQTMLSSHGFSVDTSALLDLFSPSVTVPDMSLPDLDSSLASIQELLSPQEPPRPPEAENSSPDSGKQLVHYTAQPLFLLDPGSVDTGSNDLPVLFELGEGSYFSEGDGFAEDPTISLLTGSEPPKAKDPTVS
# CRX, sequence (O43186 whole entry): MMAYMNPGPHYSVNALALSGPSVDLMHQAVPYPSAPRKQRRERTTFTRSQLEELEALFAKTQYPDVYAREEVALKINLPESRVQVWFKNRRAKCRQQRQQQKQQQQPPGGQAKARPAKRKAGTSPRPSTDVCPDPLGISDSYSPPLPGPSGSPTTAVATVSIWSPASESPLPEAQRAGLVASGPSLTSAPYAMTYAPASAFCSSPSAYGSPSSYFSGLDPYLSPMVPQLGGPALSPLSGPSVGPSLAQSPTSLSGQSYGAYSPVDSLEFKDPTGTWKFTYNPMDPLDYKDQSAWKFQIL
# ELF4, sequence (Q99607 whole entry): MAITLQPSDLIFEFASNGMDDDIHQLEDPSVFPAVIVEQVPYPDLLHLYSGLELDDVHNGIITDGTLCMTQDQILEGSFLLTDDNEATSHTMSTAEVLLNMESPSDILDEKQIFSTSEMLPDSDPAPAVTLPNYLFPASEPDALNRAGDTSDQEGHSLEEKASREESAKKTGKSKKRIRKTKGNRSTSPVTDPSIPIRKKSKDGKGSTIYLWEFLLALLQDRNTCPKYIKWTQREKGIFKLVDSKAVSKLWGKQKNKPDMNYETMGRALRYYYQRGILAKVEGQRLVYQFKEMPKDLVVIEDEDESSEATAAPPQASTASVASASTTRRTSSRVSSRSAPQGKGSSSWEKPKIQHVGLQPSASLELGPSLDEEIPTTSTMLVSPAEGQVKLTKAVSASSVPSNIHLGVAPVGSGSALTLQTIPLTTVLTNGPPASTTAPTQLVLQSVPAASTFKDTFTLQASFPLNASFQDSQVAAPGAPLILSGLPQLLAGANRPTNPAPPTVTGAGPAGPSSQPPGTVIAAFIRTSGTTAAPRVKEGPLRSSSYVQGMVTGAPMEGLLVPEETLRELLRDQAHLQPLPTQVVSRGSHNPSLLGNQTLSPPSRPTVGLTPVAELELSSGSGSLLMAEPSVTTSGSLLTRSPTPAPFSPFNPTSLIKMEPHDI
# ETV5, sequence (P41161 whole entry): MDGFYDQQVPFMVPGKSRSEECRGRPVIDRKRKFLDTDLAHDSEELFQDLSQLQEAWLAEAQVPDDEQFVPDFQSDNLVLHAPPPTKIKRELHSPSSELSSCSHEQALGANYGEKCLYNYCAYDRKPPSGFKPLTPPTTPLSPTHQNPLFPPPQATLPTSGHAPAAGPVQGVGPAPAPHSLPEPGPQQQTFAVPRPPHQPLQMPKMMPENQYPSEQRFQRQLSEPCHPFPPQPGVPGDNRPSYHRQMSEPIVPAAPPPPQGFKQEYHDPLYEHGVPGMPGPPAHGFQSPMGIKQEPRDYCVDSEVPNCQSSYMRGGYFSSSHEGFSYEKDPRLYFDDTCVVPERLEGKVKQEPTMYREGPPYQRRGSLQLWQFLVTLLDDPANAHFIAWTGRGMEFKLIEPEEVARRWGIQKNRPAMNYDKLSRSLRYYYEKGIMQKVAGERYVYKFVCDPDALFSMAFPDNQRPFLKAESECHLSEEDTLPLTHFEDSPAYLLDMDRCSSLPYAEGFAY
# ELF1, sequence (P32519 whole entry): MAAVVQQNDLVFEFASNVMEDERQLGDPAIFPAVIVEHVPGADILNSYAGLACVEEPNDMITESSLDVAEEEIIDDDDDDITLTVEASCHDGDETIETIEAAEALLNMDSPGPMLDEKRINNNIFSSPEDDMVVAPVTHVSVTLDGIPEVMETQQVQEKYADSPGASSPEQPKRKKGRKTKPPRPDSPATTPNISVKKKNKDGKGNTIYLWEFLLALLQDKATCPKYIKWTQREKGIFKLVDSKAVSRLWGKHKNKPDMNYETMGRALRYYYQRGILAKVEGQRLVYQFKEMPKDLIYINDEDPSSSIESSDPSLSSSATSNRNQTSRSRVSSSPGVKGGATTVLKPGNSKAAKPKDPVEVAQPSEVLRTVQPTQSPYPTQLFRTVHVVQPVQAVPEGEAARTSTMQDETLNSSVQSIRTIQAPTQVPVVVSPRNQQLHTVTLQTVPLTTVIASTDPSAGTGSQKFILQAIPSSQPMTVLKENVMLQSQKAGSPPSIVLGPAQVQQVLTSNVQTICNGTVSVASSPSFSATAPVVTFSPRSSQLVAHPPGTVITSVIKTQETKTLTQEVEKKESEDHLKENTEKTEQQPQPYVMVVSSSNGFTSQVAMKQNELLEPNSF
sequence,measurement,setting,value
TGTGGA,binding signal,[1],"1.08 fold enrichment (6-mer frequency, TF over GST control)"
same,binding signal,[2],"1.01 fold enrichment (6-mer frequency, TF over GST control)"
same,binding signal,[3],"1.06 fold enrichment (6-mer frequency, TF over GST control)"
same,binding signal,[4],"1.16 fold enrichment (6-mer frequency, TF over GST control)"
same,binding signal,[5],"1.11 fold enrichment (6-mer frequency, TF over GST control)"
same,binding signal,[6],"1.09 fold enrichment (6-mer frequency, TF over GST control)"
same,binding signal,[7],"1.1 fold enrichment (6-mer frequency, TF over GST control)"
same,binding signal,[8],"1.04 fold enrichment (6-mer frequency, TF over GST control)"
same,binding signal,[9],"1.04 fold enrichment (6-mer frequency, TF over GST control)"
same,binding signal,[10],"1.13 fold enrichment (6-mer frequency, TF over GST control)"
same,binding signal,[11],"1.11 fold enrichment (6-mer frequency, TF over GST control)"
same,binding signal,[12],"1.06 fold enrichment (6-mer frequency, TF over GST control)"
same,binding signal,[13],"1.15 fold enrichment (6-mer frequency, TF over GST control)"
same,binding signal,[14],"1.13 fold enrichment (6-mer frequency, TF over GST control)"
same,binding signal,[15],"1 fold enrichment (6-mer frequency, TF over GST control)"
same,binding signal,[16],"1.06 fold enrichment (6-mer frequency, TF over GST control)"
same,binding signal,[17],"1.03 fold enrichment (6-mer frequency, TF over GST control)"
